According to the supplement of paper PMC7595190:

System: MV4-11
Assay: CellTox Green cytotoxicity fluorescence relative to DMSO vehicle (fold of vehicle RFU); higher = more cell death (loss of membrane integrity), active = 2 or more
Experimental: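 Paediatric AML cell lines (MV4-11, CMK, Kasumi-1; 4x10^4 cells/well, 96-well) treated with single compounds from the Selleckchem apoptosis library at 0.01, 0.1 and 1 µM. Cytotoxicity was read with CellTox Green (RFU, Ex 485/Em 520) at 24, 48 and 72 h and normalised to the 0.1% DMSO vehicle. Normalised RFU >= 2 was taken as a successful, cell-killing treatment.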

Measured: CellTox Green cytotoxicity fluorescence

CCCC[C@@H](C=O)NC(=O)[C@H](CC(C)C)NC(=O)OCc1ccccc1 [Calpeptin]
inactive: 0.01 µM, 24 h 0.979 | 0.01 µM, 48 h 0.988 | 0.01 µM, 72 h 0.986 | 0.1 µM, 24 h 1.01 | 0.1 µM, 48 h 1.02 | 0.1 µM, 72 h 1.01 | 1 µM, 24 h 1.01 | 1 µM, 48 h 1.01 | 1 µM, 72 h 0.999

CN(C)CCCCC(=O)Nc1ccc(NC(=S)NC(=O)c2ccc(C(C)(C)C)cc2)cc1 [Tenovin-6]
inactive: 0.01 µM, 24 h 1 | 0.01 µM, 48 h 0.993 | 0.01 µM, 72 h 0.989 | 0.1 µM, 24 h 0.986 | 0.1 µM, 48 h 0.964 | 0.1 µM, 72 h 0.952 | 1 µM, 24 h 1.02 | 1 µM, 48 h 1.02 | 1 µM, 72 h 1.05

C/C(=N\NC(=O)c1cccc(S(=O)(=O)N2CCOCC2)c1)c1cc(Cl)ccc1O
inactive: 0.01 µM, 24 h 0.971 | 0.01 µM, 48 h 0.97 | 0.01 µM, 72 h 0.966 | 0.1 µM, 24 h 0.98 | 0.1 µM, 48 h 0.978 | 0.1 µM, 72 h 0.972 | 1 µM, 24 h 0.953 | 1 µM, 48 h 1.06 | 1 µM, 72 h 1.17

Fc1ccc(CNc2ncnc3ccc(F)cc23)cc1 [Spautin-1]
inactive: 0.01 µM, 24 h 0.982 | 0.01 µM, 48 h 0.965 | 0.01 µM, 72 h 0.962 | 0.1 µM, 24 h 0.962 | 0.1 µM, 48 h 0.942 | 0.1 µM, 72 h 0.936 | 1 µM, 24 h 1.03 | 1 µM, 48 h 1.02 | 1 µM, 72 h 1.02
